This is an account of results in PubChem BioAssay AID875 (National Center for Advancing Translational Sciences (NCATS), 2007).

Molecules are shown by their SMILES. Screen size: about 75,000 compounds; about 35 (0.05%) were called active. Entries that show only a call come without a potency. For the sample, actives were picked, then their nearest neighbours and some compounds at random. Values without a mark were called inactive. Calls come from the whole dose curve; as a rule, active = well fitted inhibition curve with a large enough effect; inconclusive = small, poorly fitted or top-dose-only effect; inactive = no such curve, though single readings can be large or run the other way.
Potency is the fitted concentration of half-maximal effect.

Sequence of Breast cancer type 1 susceptibility protein (Homo sapiens) (P38398 whole entry, looked up): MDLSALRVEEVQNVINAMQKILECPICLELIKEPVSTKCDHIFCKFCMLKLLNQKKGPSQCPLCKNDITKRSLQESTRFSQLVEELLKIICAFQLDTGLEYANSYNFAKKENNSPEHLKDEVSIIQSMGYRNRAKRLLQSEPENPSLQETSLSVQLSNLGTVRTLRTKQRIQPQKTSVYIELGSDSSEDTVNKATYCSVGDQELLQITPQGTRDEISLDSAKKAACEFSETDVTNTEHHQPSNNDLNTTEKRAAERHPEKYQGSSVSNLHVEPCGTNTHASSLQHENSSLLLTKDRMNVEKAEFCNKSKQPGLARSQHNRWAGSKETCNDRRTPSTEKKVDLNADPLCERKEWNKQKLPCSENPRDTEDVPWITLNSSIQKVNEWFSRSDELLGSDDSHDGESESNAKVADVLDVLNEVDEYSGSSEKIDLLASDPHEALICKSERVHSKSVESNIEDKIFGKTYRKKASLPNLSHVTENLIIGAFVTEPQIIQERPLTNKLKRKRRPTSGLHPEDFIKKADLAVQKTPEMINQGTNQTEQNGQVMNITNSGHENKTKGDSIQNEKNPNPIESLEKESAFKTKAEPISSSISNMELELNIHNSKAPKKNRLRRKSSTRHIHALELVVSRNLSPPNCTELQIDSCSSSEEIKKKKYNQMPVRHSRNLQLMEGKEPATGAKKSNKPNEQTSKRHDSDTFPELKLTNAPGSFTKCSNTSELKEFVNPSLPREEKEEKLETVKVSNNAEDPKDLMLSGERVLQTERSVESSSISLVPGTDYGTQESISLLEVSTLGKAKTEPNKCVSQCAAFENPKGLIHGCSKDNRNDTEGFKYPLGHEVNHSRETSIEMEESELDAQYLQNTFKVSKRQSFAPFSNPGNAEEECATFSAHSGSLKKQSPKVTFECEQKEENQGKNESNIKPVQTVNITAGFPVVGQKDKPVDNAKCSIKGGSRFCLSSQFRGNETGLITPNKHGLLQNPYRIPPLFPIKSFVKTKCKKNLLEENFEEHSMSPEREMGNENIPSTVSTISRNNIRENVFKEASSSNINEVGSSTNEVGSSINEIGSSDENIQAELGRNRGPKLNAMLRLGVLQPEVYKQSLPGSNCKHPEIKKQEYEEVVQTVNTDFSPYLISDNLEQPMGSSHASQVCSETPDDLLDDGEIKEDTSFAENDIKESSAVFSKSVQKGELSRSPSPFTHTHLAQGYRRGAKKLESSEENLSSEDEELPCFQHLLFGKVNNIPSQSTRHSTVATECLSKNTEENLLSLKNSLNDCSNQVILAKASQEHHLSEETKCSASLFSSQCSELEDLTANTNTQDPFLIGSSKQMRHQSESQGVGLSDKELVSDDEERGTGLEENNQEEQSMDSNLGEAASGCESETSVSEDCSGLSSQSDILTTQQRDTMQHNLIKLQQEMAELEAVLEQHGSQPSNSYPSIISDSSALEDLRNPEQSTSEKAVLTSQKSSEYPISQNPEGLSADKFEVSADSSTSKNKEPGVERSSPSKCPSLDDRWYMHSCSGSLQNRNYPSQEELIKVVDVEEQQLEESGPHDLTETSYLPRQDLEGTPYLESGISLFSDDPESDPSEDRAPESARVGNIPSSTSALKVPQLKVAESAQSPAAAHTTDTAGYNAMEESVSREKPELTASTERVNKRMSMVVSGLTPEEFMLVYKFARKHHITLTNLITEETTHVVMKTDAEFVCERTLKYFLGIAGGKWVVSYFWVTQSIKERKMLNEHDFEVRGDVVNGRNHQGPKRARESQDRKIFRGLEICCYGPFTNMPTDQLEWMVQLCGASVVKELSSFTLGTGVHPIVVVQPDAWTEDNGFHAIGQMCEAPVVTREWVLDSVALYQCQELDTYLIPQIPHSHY

This experiment concerns the target Breast cancer type 1 susceptibility protein (Homo sapiens) (UniProt P38398). Put plainly: qHTS Assay for Inhibitors of BRCT-Phosphoprotein Interaction (Green Fluorophore). Conditions: BRCA1 BRCT-phosphopeptide binding, green fluorescence polarization; series mostly up to 76.9 µM. As to the method:
NIH Molecular Libraries Screening Centers Network [MLSCN]
NIH Chemical Genomics Center [NCGC]
PI Name: Natarajan, Amarnath; University of Texas
A complex of BRCT (C-terminal portion of BRCA1, MW ~35 kDa, His-tagged) and fluorescently labeled pBACH1 phosphorylated 10 aa peptide fragment of BACH1, a helicase implicated in DNA repair, is incubated with library members. Inhibitors of BRCT-pBACH1 binding are detected by a decrease in the fluorescence polarization (FP) of the fluorophore. In order to minimize the effect of fluorescence artifacts and to increase the overall robustness of the screen, the compound library members were incubated in separate reactions with fluorescein labeled probe-protein complexes. Protein and labeled probes were supplied by Dr. Amarnath Natarajan, Department of Pharmacology and Toxicology, University of Texas Medical Branch Galveston, TX.
Assay Buffer: 16mM Na2HPO4, 4 mM NaH2PO4, 150 mM NaCl, 1 mM EDTA, 1 mM DTT, 0.02% NaN3, and 0.01% Tween 20 at pH 7.3.
100 nM labeled decapeptide/250 nM protein in columns 1, 2, 5 - 48. Titration of unlabeled decapeptide control (from 10 mM, then 1:2 dilution in duplicate) pin-transferred to column 2, rows 1 to 16. Column 1 is neutral.
Three uL of reagents were dispensed to 1536-well Greiner black solid-bottom plates. Compounds and controls (23 nL) were transferred
via Kalypsys PinTool. The plates were incubated for 12 min at room temperature, and then read on ViewLux (Perkin-Elmer) High throughput CCD imager using FITC for the fluorescein-labeled decapeptide probe polarization filter sets. During dispense, reagent bottles were kept submerged into 4 deg C water bath and all liquid lines were covered with aluminum foil to minimize probe and protein degradation. All screening operations were performed on a Kalypsys robotic system (Kalypsys, Inc., San Diego, CA) containing one RX-130 and two RX-90 anthropomorphic robotic arms. The timing and order of assay plates passing through the screening system were adjusted such that each compound library plate was assayed against the fluorescein- and rhodamine-labeled assay systems at immediately adjacent time points.
For orientation: Quantitative high-throughput screening tests each substance at several concentrations.
As for `CCOc1ccc(C2C(C(=O)O)c3ccccc3C(=O)N2CCN2CCOCC2)cc1` (stereo unspecified), the activity change, negative = inhibition entry is “inactive”.
Turning to `Nc1ccc2c3c(cccc13)C(=O)NC2=O`, the Potency was 12.6 µM (active).
Take `O=C(c1c(Cl)nc2sccn12)N1CCCc2ccccc21`: the activity change, negative = inhibition result is “inactive”.
Consider `Cc1ccc(OS(=O)Nc2cccc3nccnc23)cc1` (stereo unspecified), for which the activity change, negative = inhibition entry is “inactive”.
The same measure, in the same setting: with `CN(C)CCNC(=O)C(C(=O)c1ccccc1)n1ccccc1=O` (stereo unspecified) the entry was “inactive”; with `COc1ncc2nc(-c3ccc(Cl)cc3)c(=O)n(-c3ccccc3)c2n1`, “inactive”.
Turning to `Cc1ccc(N(C(=O)CC2NC(=O)NC2=O)C2(C(=O)NC3CCCC3)CCCCC2)cc1` (stereo unspecified), the activity change, negative = inhibition result was “inactive”.
Regarding `CCOc1ccc(Cn2nnc(C(=O)NCc3ccccc3)c2N)cc1`, the activity change, negative = inhibition entry is “inactive”.
`CCCn1c(=O)c2[nH]c(C3CCCC3)nc2n(CCC)c1=O`: the activity change, negative = inhibition entry was “inactive”.
As for `CCCC(NC(=O)c1ccccc1)c1nc2ccccc2n1Cc1ccc(C(=O)OC)o1` (stereo unspecified), the activity change, negative = inhibition entry is “inactive”.
As to `Cc1cc(C)c(S(=O)(=O)NCCCN2CCOCC2)cc1Br`, the activity change, negative = inhibition result was “inactive”.
The same measure, in the same setting: with `CN(C)/C=N/c1cc(=O)n(C)c(=O)n1CC1CC1` the entry was “inactive”.
Still for that read-out and setting: to `O=C(Nc1cccc2c1CCCC2)C1CCN(C(=O)NC2CCCCC2)CC1` belongs “inactive”.
For `Cc1cc(C)c(C#N)c(SCS(=O)c2ccc(C(C)(C)C)cc2)n1` (stereo unspecified), the activity change, negative = inhibition result is “inactive”.
Consider `Cc1c(S(=O)(=O)O)ccc(N=Nc2c(O)c(C(=O)O)cc3ccccc23)c1Cl`, for which the activity change, negative = inhibition is -3.5% [at 15.4 µM].
Consider `Cc1ccc(S(=O)(=O)NC(=O)NN2C[C@H]3CCC[C@@H]3C2)cc1`, for which the activity change, negative = inhibition entry was “inactive”.
For the compound `CC1(C)Cc2cccc(OCC(=O)Nc3nccs3)c2O1`, the activity change, negative = inhibition entry is “inactive”.
Consider `CC(C(=O)Nc1ccccc1-c1ccccc1)N1CCOCC1` (stereo unspecified), for which the activity change, negative = inhibition result was “inactive”.
In the case of `Cc1cc(NC(=O)COC(=O)c2ccc(F)c(S(=O)(=O)N3CCOCC3)c2)no1`, the activity change, negative = inhibition result was “inactive”.
On the same count and under the same terms, with `Cc1cccc(-c2cc(=O)c3cc(C)ccc3o2)c1` the entry was “inactive”; with `C/C(O)=C\c1nc(=O)c2c(C)cc(C)nc2n1-c1ccccc1`, “inactive”.
With `O=c1[nH]nc(CSCc2ccccc2Cl)[nH]1`, the activity change, negative = inhibition entry was “inactive”.
For `O=C(CSc1nnc(-c2cccnc2)n1Cc1ccco1)c1ccc(Cl)c(Cl)c1`, the activity change, negative = inhibition result was “inactive”.
Consider `S=c1[nH]nc(SCc2ccccc2Cl)c2[nH]cnc12`, for which the activity change, negative = inhibition was -0.607% [at 15.4 µM].
Regarding `O=C(Nc1ccccc1N1CCCCC1)c1ccc2nccnc2c1`, the activity change, negative = inhibition result is “inactive”.
Consider `COC(=O)[C@@H]1C[C@@]2(O)[C@H](O)[C@H](O)[C@H](O)C[C@H]2N1Cc1ccc(C)s1`, for which the activity change, negative = inhibition entry was “inactive”.
With `CC(=O)NC1CC2CCCC(C1)N2CC(=O)Nc1ccccc1` (stereo unspecified), the activity change, negative = inhibition entry is “inactive”.
Turning to `Cc1ccc(-c2noc(-c3ccccc3C(=O)NCC3CCCO3)n2)cc1` (stereo unspecified), the activity change, negative = inhibition result was “inactive”.
Regarding `O=C(O)[C@H](CCc1ccccn1)c1ccccc1`, the activity change, negative = inhibition is 0.305% [at 15.4 µM].
For `CCCN1[C@H](C(=O)OC)C[C@@]2(O)[C@@H](O)[C@@H](O)[C@@H](O)C[C@@H]12`, the activity change, negative = inhibition entry is “inactive”.
In the case of `COc1cccc([C@H]2Oc3ccc(OC)cc3/C(=N\OCC[C@@H]3C=C[C@H](OC(C)=O)[C@H](COC(C)=O)O3)[C@@H]2O)c1`, the activity change, negative = inhibition is 1.43% [at 15.4 µM].
Still for that read-out and setting: to `Cc1nc(C)c(C(=O)Nc2cccc(C)c2C)o1` belongs “inactive”.
Same read-out and setting: to `Cc1cc(NCc2ccco2)n2c(nc3ccccc32)c1C#N` belongs “inactive”.
Consider `CCc1c(C)nc(N)n2c(SCC(=O)N3CCN(c4ccccc4)CC3)nnc12`, for which the activity change, negative = inhibition entry was “inactive”.
Same read-out and setting: with `O=C(Cn1nc(Cc2cccnc2)c2ccccc2c1=O)NCC1CCCO1` (stereo unspecified) the entry was “inactive”.
Take `CCOC(=O)N1CCN(C(=O)C2CC(c3ccc(F)cc3)=NO2)CC1` (stereo unspecified): the activity change, negative = inhibition result is “inactive”.
`COCCN(C(=O)CCC(=O)Nc1ccccn1)C(C(=O)NCCC(C)C)c1ccc(OC)cc1` (stereo unspecified): the activity change, negative = inhibition result is “inactive”.
On the same count and under the same terms, to `CN(CCOc1ccc(CC2SC(=O)NC2=O)cc1)c1ccccn1` (stereo unspecified) belongs -0.73% [at 3.08 µM]; to `CC(=O)OCC(=O)[C@@]1(O)CCC2C3CCC4=CC(=O)CC[C@@]4(C)[C@]3(F)C(O)C[C@]21C` (stereo partly specified), -2.43% [at 3.08 µM]; to `O=C1c2ccccc2S(=O)(=O)N1CC(O)Cn1c2ccccc2c2ccccc21` (stereo unspecified), “inactive”.
Regarding `Fc1ccc(-c2ccc(-c3nn4c(-c5ccco5)nnc4s3)o2)cc1`, the activity change, negative = inhibition result is “inactive”.
Take `CCN(CC)C(=O)CSc1nnc(-c2cnccn2)n1-c1ccc(C)cc1`: the activity change, negative = inhibition result is “inactive”.
As to `Cc1c(C(=O)CN2CCOCC2)[nH]c2ccccc12`, the activity change, negative = inhibition result is “inactive”.
Still for that read-out and setting: to `CCS(=O)(=O)N(C)[C@@H]1c2cc(C#N)ccc2OC(C)(C)[C@H]1O` belongs “inactive”; to `COc1ccc(OC)c(C(=O)c2ccc(C(=O)O)cc2)c1`, “inactive”; to `CCOC(=O)C(C)Oc1cccc2c(=O)n(CC(=O)N3CCc4ccccc43)ccc12` (stereo unspecified), “inactive”.
As to `CC(=O)c1sc2nc(SCC(=O)N3CCCCC3)[nH]c(=O)c2c1C`, the activity change, negative = inhibition result was “inactive”.
Take `O=C(NCCCN1CCOCC1)c1cc(-c2ccc(Cl)cc2)on1`: the activity change, negative = inhibition entry is “inactive”.
The same measure, in the same setting: to `Cc1csc(-c2nc3ccccc3n2C)n1` belongs “inactive”; to `CCCCCCCCCc1ccc(OCCOCCOCCOCCOCCOCCOCCOCCOCCO)cc1`, “inactive”.
Regarding `O=S(=O)(NCc1cccnc1)c1ccc(Br)s1`, the activity change, negative = inhibition entry is “inactive”.
